Measurements as given in PubChem BioAssay (Tox21).
Calls of active or inactive are those of the source. Entries that show only a call come without a potency. Calls follow the shape of the dose curve; as a rule, active = well fitted curve in the direction sought with a large enough effect in the repeat runs; inconclusive = weak or mixed curves; inactive = flat fitted curve, though single readings scatter.

assay: qHTS assay to test for compound auto fluorescence at 460 nm (blue) in HepG2 cell free culture (AID 720685); settings: Cell-free culture medium, blue autofluorescence 405/460 nm; series mostly up to 91.3 µM
Excerpt: U.S. Tox21 Program National Center for Advancing Translational Sciences [NCATS] NIH Chemical Genomics Center [NCGC] U.S. Environmental Protection Agency [EPA] National Institutes of Environmental Health Sciences [NIEHS] National Toxicology Program [NTP] U.S. Food and Drug Administration [FDA] Tox21 Assay Overview: Compound auto fluorescence often interferes with screening of the compound library against various biological targets and signaling pathways. Some of these compounds may have fluorophoric properties. Such properties may interfere with the assay outputs resulting in false positives and/or negatives. To decrease such complications and ensure the compound activities are relevant in terms of biological response, the Tox21 10K compound library was screened for auto fluorescence. From the fluorophores used as reporter signals in our screening assays, the auto fluorescence equivalencies of compounds against three fluorophores have been evaluated: Triamterene, Fluorescein and Rose Bengal sodium for blue, green and red fluorescence, respectively. The fluorescence intensities were measured using Excitation/Emission wavelengths at 405/460nm, 485/535nm and 540/590nm for blue, green and red labels, respectively. This assay includes the blue fluorescence data.
Tox21 Assay Protocol Summary: 5 uL of culture medium (MEM containing 10% FBS) per well was dispensed into black wall/clear bottom 1536-well plates using a Multidrop Combi Dispenser (ThermoFisher Scientific, Waltham, MA). After 23 nL compound or DMSO vehicle was transferred into assay plate by a pintool work station (Kalypsys, San Diego, CA), fluorescence intensities in the assay plates were measured by an Envision (PerkinElmer, Shelton, CT) plate reader using three labels for measuring blue, green and red fluorescence at […] 460, 535 and 590nm respectively.
Potency is read from the fitted curve at half-maximal effect; tags tell the direction and shape of the fitted curve or compound fluorescence and quenching.

SMILES	Potency
O=C1C(c2[nH]c3ccc(S(=O)(=O)O)cc3c2O)=Nc2ccc(S(=O)(=O)O)cc21	inactive
CN(C)C(=O)COC(=O)Cc1ccc(OC(=O)c2ccc(N=C(N)N)cc2)cc1	inactive
CCC(C)n1ncn(-c2ccc(N3CCN(c4ccc(OC[C@H]5CO[C@](Cn6cncn6)(c6ccc(Cl)cc6Cl)O5)cc4)CC3)cc2)c1=O (stereo not given in full)	inactive
COC(=O)c1ccccc1C	inactive
O=C(O)CN(CCN(CC(=O)O)CC(=O)O)CC(=O)O	inactive
CC(C)CCOC(=O)/C=C/c1ccccc1	inactive
O=C(Oc1ccccc1)Oc1ccccc1	inactive
COc1ccc(-c2coc3cc(O)ccc3c2=O)cc1	inactive
CCCCCCCCCCCCOC(=O)c1ccc(O)cc1	inactive
S=C([S-])NCCNC(=S)[S-].S=C([S-])NCCNC(=S)[S-].[Mn+2].[Zn+2]	inactive
CC(C(=O)O)c1ccc2c(c1)[nH]c1ccc(Cl)cc12 (stereo not given)	inactive
CCCCCc1ccc(Cl)cc1	inactive
CCN(CC)c1ccc2c(-c3ccc(S(=O)(=O)O)cc3S(=O)(=O)[O-])c3ccc(=[N+](CC)CC)cc-3oc2c1	inactive
O=S(=O)(O)c1ccc(Nc2nc(Nc3ccc(/C=C/c4ccc(Nc5nc(Nc6ccc(S(=O)(=O)O)cc6)nc(N(CCO)CCO)n5)cc4S(=O)(=O)O)c(S(=O)(=O)O)c3)nc(N(CCO)CCO)n2)cc1	35.5 µM [fluorescent] (active)
O=[N+]([O-])c1cccc(C(F)(F)F)c1	inactive
COC(C)=O	inactive
CCC(=O)C(=O)CC	inactive
CCCC[P+](C)(CCCC)CCCC	inactive
Nc1ccc(NCCO)c([N+](=O)[O-])c1	inactive
Nc1nc(-c2ccccc2)cs1	inactive

SMILES	Potency
CCC(C)(CCC(C)C)C(=O)[O][Sn]([CH3])([CH3])[O]C(=O)C(C)(CC)CCC(C)C (stereo not given)	inactive
Sc1nc2ccccc2s1	inactive
C#C[C@]1(O)CC[C@H]2[C@@H]3[C@H](C)CC4=C(CCC(=O)C4)[C@H]3CC[C@@]21C	inactive
O=C(/C=C/c1ccccc1)OC/C=C/c1ccccc1	inactive
CCn1c2ccccc2c2cc([N+](=O)[O-])ccc21	inactive
Cc1c(C)c2c(c(C)c1O)CC[C@@](C)(CCC[C@H](C)CCC[C@H](C)CCCC(C)C)O2	inactive
Cc1ccc(C)cc1	inactive
Cc1c(C)c2c(c(C)c1OC(=O)c1cccnc1)CC[C@@](C)(CCC[C@H](C)CCC[C@H](C)CCCC(C)C)O2	inactive
CC1=Nc2ccccc2C1(C)C	inactive
CCCCN(CCCC)CC(O)c1cc(Cl)cc2c1-c1ccc(Cl)cc1/C2=C/c1ccc(Cl)cc1 (stereo not given)	inactive
CC(=O)CC(=O)Nc1ccc(S(=O)(=O)O)cc1	inactive
CC(C)Cn1cnc2c(N)nc3ccccc3c21	inactive
O=C1NC(=O)[C@@H]2CC=CC[C@H]12	inactive
CC(C)(C)c1csc(-c2cc3cc(OCc4ccccc4CC(=O)O)ccc3o2)n1	inactive
O=c1[nH]c(=O)n([C@H]2C[C@H](O)[C@@H](CO)O2)cc1F	inactive
CNC(=O)c1ccccc1Sc1ccc2c(/C=C/c3ccccn3)n[nH]c2c1	inactive
OC1CCCc2ccccc21 (stereo not given)	inactive
S=c1nccc[nH]1	inactive
Cc1cccc2cccnc12	inactive
CC(C)(C)c1ccc(C(O)CCCN2CCC(C(O)(c3ccccc3)c3ccccc3)CC2)cc1 (stereo not given)	inactive
